Among the data in PubChem BioAssay are inhibition values, retold here.

Unmarked numbers belong to inactive results. Active and inactive are the calls of the source.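 The calls were made as follows, unless noted: active = mean inhibition above 46.68%, the untreated control wells mean plus 3 SD; inactive = the rest.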

In assay [1] the target is Nuclear receptor coactivator 3 (Homo sapiens) (UniProt Q9Y6Q9). The assay is described as follows: SRC3 coactivator transcriptional activity inhibitors, confirmation, cell-based, luminescence, quadruplicate (AID 588792;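 active = mean inhibition over 43.08%, the solvent-only control mean plus 3 SD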;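 also: 0% = DMSO treated cells and 100% = gossypol at 36 µM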). The following applies: HEK293 GAL4-SRC3 luciferase reporter, at 3.6 µM, active compounds read high.
Sequence of Nuclear receptor coactivator 3 (Homo sapiens) (Q9Y6Q9 whole entry, looked up, the tested form may be a part): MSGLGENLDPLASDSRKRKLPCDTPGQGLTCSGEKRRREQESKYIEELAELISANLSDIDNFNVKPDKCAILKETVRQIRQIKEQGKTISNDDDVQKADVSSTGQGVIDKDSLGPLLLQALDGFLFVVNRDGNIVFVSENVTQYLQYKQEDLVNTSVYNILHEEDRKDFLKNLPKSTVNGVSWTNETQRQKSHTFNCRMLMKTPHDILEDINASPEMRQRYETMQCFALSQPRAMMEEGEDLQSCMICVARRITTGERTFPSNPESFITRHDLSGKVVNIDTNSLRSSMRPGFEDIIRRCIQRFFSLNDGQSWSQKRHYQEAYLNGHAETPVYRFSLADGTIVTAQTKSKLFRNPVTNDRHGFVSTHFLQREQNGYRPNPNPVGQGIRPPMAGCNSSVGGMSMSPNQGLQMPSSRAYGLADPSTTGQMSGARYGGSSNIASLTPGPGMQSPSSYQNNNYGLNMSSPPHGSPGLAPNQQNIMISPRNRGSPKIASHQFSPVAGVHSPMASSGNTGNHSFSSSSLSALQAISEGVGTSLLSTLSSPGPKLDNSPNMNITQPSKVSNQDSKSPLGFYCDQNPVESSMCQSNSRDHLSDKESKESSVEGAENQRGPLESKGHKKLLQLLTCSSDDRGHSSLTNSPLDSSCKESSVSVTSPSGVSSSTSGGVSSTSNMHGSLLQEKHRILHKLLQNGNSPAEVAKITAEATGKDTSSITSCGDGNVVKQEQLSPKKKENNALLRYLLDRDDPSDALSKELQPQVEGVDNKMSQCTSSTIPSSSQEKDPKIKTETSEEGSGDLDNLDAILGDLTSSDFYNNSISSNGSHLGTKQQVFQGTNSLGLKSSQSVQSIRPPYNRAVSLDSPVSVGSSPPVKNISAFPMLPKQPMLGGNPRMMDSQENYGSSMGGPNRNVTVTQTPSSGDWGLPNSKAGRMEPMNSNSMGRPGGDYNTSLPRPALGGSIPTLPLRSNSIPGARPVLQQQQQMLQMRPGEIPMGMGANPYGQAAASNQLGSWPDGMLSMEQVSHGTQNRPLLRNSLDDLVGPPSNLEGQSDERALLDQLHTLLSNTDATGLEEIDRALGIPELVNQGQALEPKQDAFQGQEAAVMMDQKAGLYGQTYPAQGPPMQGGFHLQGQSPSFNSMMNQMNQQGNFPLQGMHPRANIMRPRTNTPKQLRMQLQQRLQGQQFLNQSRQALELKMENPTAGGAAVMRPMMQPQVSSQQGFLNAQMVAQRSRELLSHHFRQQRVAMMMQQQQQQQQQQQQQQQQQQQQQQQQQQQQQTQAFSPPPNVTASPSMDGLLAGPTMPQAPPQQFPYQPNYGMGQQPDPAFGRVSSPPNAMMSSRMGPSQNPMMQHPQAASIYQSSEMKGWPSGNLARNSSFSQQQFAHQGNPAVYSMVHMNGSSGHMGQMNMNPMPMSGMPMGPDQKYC
Assay [2] concerns transactivating tegument protein VP16 (Human herpesvirus 1), Gal4-VP16 luciferase reporter. The assay is described as follows: VP16 transactivation inhibitors, counter-screen for SRC3 inhibitor project, cell-based, luminescence, high throughput (AID 588794; in the data active = inhibition above about 30%). To be noted: mammalian cells, VP16-driven luciferase reporter luminescence; at 3.6 µM; active compounds read high. (A counterscreen serves to expose hits that act by an unwanted route or on another target.)

The target in assay [3] is Nuclear receptor coactivator 1 (Homo sapiens) (UniProt Q15788). The assay is described as follows: SRC1 coactivator transcriptional activity inhibitors, confirmation, cell-based, luminescence, quadruplicate (AID 588820).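 Also: 0% = DMSO wells and 100% = gossypol 36 µM treated wells.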 The following applies: HEK293 GAL4-SRC1 luciferase reporter, at 3.6 µM, active compounds read high.
Sequence of Nuclear receptor coactivator 1 (Homo sapiens) (Q15788 whole entry, looked up, the tested form may be a part): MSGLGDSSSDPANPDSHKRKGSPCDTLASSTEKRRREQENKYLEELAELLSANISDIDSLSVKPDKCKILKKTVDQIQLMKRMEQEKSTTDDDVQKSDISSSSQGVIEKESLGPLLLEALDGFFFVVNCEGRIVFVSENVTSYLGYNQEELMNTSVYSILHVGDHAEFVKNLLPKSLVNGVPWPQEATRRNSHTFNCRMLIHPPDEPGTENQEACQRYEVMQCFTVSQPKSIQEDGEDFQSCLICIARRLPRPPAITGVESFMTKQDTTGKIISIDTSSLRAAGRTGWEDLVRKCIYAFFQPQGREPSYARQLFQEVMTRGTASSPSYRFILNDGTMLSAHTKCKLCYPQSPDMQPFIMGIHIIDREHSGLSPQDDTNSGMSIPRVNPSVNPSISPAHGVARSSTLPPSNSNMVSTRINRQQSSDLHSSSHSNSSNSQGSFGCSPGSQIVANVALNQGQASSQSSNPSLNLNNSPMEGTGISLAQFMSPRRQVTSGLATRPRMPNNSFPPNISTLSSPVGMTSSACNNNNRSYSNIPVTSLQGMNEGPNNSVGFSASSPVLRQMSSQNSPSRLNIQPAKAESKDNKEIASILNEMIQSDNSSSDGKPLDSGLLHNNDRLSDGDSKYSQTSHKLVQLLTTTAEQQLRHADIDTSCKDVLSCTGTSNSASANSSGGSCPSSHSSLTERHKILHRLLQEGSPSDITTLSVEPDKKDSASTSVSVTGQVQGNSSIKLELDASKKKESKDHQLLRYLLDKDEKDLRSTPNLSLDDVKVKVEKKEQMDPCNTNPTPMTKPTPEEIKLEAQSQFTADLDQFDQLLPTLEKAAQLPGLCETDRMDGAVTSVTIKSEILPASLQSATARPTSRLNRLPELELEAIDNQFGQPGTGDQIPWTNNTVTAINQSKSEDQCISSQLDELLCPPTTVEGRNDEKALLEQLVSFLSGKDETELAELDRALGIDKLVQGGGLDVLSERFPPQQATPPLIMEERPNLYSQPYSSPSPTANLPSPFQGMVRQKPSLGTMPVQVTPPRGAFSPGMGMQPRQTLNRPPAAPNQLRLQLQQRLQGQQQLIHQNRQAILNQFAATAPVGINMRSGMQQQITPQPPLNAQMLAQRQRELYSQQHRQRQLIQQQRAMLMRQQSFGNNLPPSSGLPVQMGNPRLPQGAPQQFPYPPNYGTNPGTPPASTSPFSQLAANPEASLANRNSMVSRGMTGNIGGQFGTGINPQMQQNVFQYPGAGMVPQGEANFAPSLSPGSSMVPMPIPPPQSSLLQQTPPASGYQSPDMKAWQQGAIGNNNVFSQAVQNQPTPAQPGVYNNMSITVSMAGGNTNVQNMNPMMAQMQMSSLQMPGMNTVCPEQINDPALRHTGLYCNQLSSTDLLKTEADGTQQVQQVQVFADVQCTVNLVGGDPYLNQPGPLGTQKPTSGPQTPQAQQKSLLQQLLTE
The nature of assay [4]: VP16 transactivation inhibitors, counter-screen for SRC1 inhibitor project, cell-based, luminescence, high throughput (AID 588824; in the data active = inhibition above about 25%). The following applies: cell-based VP16 transactivation luciferase luminescence; at 3.6 µM; active compounds read high.
Assay [5] deals with transactivating tegument protein VP16 (Human herpesvirus 1). In words: VP16 transactivation reporter inhibitors, counter-screen for SRC2 inhibitor project, cell-based, luminescence, single concentration (AID 652007; in the data active = inhibition above about 36%). The following applies: cell-based VP16 transactivation luciferase reporter, at 8.9 µM, active compounds read high.
For assay [6], the target named is Nuclear receptor coactivator 2 (Homo sapiens) (UniProt Q15596). The assay is described as follows: SRC2 coactivator transcriptional activity inhibitors, confirmation, cell-based, luminescence, HEK293, triplicate (AID 652008;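 active = mean inhibition above 46.5%, the solvent-only control mean plus 3 SD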;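 also: 0% = DMSO-treated cells and 100% = Gossypol at 36 µM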). The following applies: HEK293 GAL4-SRC2 luciferase reporter, at 8.9 µM, active compounds read high. On the technique in general: A reporter such as luciferase makes a cellular process visible.
Sequence of Nuclear receptor coactivator 2 (Homo sapiens) (Q15596 whole entry, looked up, the tested form may be a part): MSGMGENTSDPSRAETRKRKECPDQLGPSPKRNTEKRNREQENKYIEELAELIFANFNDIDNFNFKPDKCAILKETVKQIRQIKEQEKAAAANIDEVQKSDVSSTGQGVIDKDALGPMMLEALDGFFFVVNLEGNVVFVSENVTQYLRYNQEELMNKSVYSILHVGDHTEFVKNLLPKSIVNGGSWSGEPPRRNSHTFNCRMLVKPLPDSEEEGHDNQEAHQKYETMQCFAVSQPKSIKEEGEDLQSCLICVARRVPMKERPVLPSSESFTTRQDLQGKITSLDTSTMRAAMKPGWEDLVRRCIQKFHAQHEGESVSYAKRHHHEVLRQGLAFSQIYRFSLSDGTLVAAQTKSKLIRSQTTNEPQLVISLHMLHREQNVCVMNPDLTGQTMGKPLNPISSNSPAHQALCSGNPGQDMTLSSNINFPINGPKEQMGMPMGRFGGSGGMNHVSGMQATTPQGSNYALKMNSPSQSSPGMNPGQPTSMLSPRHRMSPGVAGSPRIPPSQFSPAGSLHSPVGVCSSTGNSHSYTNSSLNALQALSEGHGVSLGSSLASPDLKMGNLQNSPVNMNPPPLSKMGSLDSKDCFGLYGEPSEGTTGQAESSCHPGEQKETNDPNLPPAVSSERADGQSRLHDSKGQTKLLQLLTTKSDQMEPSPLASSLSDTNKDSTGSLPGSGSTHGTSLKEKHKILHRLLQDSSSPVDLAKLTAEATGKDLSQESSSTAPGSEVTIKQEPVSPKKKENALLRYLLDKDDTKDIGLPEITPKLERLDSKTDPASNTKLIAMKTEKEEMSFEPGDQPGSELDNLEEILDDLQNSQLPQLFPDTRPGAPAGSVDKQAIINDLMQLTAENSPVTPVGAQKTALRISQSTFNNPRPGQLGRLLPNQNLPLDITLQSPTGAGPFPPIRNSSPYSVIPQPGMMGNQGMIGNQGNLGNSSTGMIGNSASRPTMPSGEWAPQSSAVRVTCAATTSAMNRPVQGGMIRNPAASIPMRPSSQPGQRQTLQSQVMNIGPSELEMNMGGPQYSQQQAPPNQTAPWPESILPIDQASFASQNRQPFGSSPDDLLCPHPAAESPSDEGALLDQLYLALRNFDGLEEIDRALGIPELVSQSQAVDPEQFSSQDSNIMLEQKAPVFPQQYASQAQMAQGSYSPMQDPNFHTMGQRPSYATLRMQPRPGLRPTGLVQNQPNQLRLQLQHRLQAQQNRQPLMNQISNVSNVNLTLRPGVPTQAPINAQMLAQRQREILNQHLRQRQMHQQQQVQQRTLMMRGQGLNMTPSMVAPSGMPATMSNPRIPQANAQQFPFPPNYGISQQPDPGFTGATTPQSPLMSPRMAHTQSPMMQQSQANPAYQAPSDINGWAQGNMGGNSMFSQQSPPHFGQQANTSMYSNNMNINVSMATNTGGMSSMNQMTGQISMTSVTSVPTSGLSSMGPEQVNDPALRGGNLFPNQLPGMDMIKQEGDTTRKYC

Consider `O=C1CCCCC1Sc1nnc(-c2ccc3c(c2)OCO3)o1` (stereo not drawn), for which the inhibition in assay [1] is -5.91%; in assay [2] it was -22.1%; in assay [3], -129%; in assay [4], -49.6%; in assay [5] it was 34%; in assay [6], 53.1% (active).
As to `COC(=O)CCNc1ccc2c(c1)OCCO2`, the inhibition was 7.16% in assay [1]; -2.66% in assay [2]; -12.2% in assay [3]; -15.9% in assay [4]; -9.29% in assay [5]; 39.5% in assay [6].
As to `CS(=O)(=O)Nc1ccc(-c2cnc3cccnn23)cc1`, the inhibition in assay [1] is 67.9% (active); in assay [2], 41.6% (active); in assay [3], 57.5% (active); in assay [4], 51.7% (active); in assay [5], -12.1%; in assay [6], 45.8%.
As to `COc1ccc(-c2cc(=O)oc3c(C)c(O)ccc23)cc1`, the inhibition in assay [1] was 49.4% (active); in assay [2] it was 39.7% (active); in assay [3], 50.3% (active); in assay [4] it was 26.4% (active); in assay [5] it was -7.99%; in assay [6], 23.3%.
On to `S=c1[nH]nc(C2CCCCC2)n1/N=C/c1ccncc1`, for which the inhibition in assay [1] is 75.2% (active); in assay [2], 60.4% (active); in assay [3], 64.6% (active); in assay [4], 60.1% (active); in assay [5], 10.3%; in assay [6] it was 51.4% (active).
In the case of `COc1ccc(C(=O)CN2C(=O)c3ccccc3S2(=O)=O)cc1`, the inhibition in assay [1] was 57.4% (active); in assay [2] it was 57.1% (active); in assay [3], -21.8%; in assay [4] it was 55.6% (active); in assay [5] it was 72.1% (active); in assay [6], 78.4% (active).
As for `CCOc1cc(/C=C2\COc3ccccc3C2=O)cc(Br)c1OCC(=O)N(C)C`, the inhibition in assay [1] is 61.1% (active); in assay [2], 35.8% (active); in assay [3], 22.3%; in assay [4], 39.2% (active); in assay [5], 44.5% (active); in assay [6], 34%.
Take `Cn1c(/C=C/c2cccc([N+](=O)[O-])c2)c([N+](=O)[O-])c(=O)n(C)c1=O`: the inhibition in assay [1] is 37.6%; in assay [2], 41.4% (active); in assay [3] it was 32.5%; in assay [4] it was 40.8% (active); in assay [5] it was 7.43%; in assay [6], 25.7%.

Broadly, the inhibition is the relative decrease from the control value, in per cent.
